The values that follow come from PubChem BioAssay (EPA / NIEHS).

Active and inactive are the calls of the source. The calls were made as follows: active = hit-call score of the fitted dose curve at least 0.9, where 1 is the maximum; inactive = score below 0.9.

Read-out in assay [1]: Interleukin-8 (IL8), CXCL8 (gene 3576)
The assay is described as follows: BSK_CASM3C_IL8: BioMAP Diversity Plus: CASM3C Assay for Interleukin-8 (IL8) Biomarker Activity (AID 2283042).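 Also: IL-8 protein level quantified by ELISA.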 The settings on record: primary human coronary artery smooth muscle cells; actives raise or lower the signal.

Read-out in assay [2]: Macrophage colony-stimulating factor (MCSF), CSF1 (gene 1435)
The assay is described as follows: BSK_CASM3C_MCSF: BioMAP Diversity Plus: CASM3C Assay for Macrophage colony-stimulating factor (MCSF) Biomarker Activity (AID 2283044).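 Also: M-CSF protein amount quantified by ELISA after 24 h exposure.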 The settings on record: primary human coronary artery smooth muscle cells; actives raise or lower the signal.

Read-out in assay [3]: Low-density lipoprotein receptor (LDLR), LDLR (gene 3949)
The assay can be described thus: BSK_CASM3C_LDLR: BioMAP Diversity Plus: CASM3C Assay for Low-density lipoprotein receptor (LDLR) Biomarker Activity (AID 2283045).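 Also: LDLR protein level on the cell surface quantified by ELISA.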 The settings on record: primary human coronary artery smooth muscle cells; actives raise or lower the signal.

Read-out in assay [4]: Monocyte Chemoattractant Protein-1 (MCP1), CCL2 (gene 6347)
The assay can be described thus: BSK_CASM3C_MCP1: BioMAP Diversity Plus: CASM3C Assay for Monocyte Chemoattractant Protein-1 (MCP1) Biomarker Activity (AID 2283046).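 Also: MCP-1 level quantified by ELISA 24 h after dosing.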 Particulars: primary human coronary artery smooth muscle cells; actives raise or lower the signal.

Assay [5] in a line: BSK_CASM3C_Proliferation: Cell Proliferation Assessment in the BioMAP Diversity Plus: CASM3C Assay (AID 2283047).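 Also: sulforhodamine B total protein stain as relative cell number at 560 nm; sub-confluent cells exposed 48 h before staining; fitted both ways against DMSO so gain or loss of cell number.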 Particulars: primary human coronary artery smooth muscle cells.
Read-out in assay [6]: Monokine induced gamma interferon (MIG), CXCL9 (gene 4283)
The assay can be described thus: BSK_CASM3C_MIG: BioMAP Diversity Plus: CASM3C Assay for Monokine induced gamma interferon (MIG) Biomarker Activity (AID 2283048).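 Also: MIG protein level measured by ELISA.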 Particulars: primary human coronary artery smooth muscle cells; actives raise or lower the signal.

Read-out in assay [7]: serum amyloid A (SAA), SAA1 (gene 6288)
The assay can be described thus: BSK_CASM3C_SAA: BioMAP Diversity Plus: CASM3C Assay for serum amyloid A (SAA) Biomarker Activity (AID 2283049).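 Also: SAA protein level quantified by ELISA.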 The settings on record: primary human coronary artery smooth muscle cells; actives raise or lower the signal.

The nature of assay [8]: BSK_CASM3C_SRB: Viability Assessment in the BioMAP Diversity Plus: CASM3C Assay (AID 2283050).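 Also: total protein by SRB staining as cytotoxicity measure in parallel cultures; cells exposed to compound for 24 h.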 Particulars: primary human coronary artery smooth muscle cells.
Read-out in assay [9]: Thrombomodulin, THBD (gene 7056)
The assay can be described thus: BSK_CASM3C_Thrombomodulin: BioMAP Diversity Plus: CASM3C Assay for Thrombomodulin Biomarker Activity (AID 2283051).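 Also: thrombomodulin protein level measured by ELISA 24 h after dosing.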 The settings on record: primary human coronary artery smooth muscle cells; actives raise or lower the signal.

Read-out in assay [10]: Tissue Factor, F3 (gene 2152)
The assay is described as follows: BSK_CASM3C_TissueFactor: BioMAP Diversity Plus: CASM3C Assay for Tissue Factor Biomarker Activity (AID 2283052).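 Also: cell surface tissue factor protein level read by ELISA.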 Particulars: primary human coronary artery smooth muscle cells; actives raise or lower the signal.

Read-out in assay [11]: Interferon-gamma inducible Protein 10 (IP10), CXCL10 (gene 3627)
The assay can be described thus: BSK_hDFCGF_IP10: BioMAP Diversity Plus: hDFCGF Assay for Interferon-gamma inducible Protein 10 (IP10) Biomarker Activity (AID 2283053). The settings on record: primary human foreskin fibroblasts; actives raise or lower the signal. Summed up:
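IP-10 levels, quantified by ELISA, are taken from human foreskin fibroblast cultures 24 h after chemical treatment, with DMSO serving as negative control and baseline for bidirectional analysis.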

Read-out in assay [12]: Urokinase-type plasminogen activator receptor (uPAR), PLAUR (gene 5329)
The assay is described as follows: BSK_CASM3C_uPAR: BioMAP Diversity Plus: CASM3C Assay for Urokinase-type plasminogen activator receptor (uPAR) Biomarker Activity (AID 2283054).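 Also: cell-surface uPAR protein level quantified by ELISA.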 Particulars: primary human coronary artery smooth muscle cells; actives raise or lower the signal.

Read-out in assay [13]: Vascular cell adhesion molecule 1 (VCAM1), VCAM1 (gene 7412)
The assay can be described thus: BSK_CASM3C_VCAM1: BioMAP Diversity Plus: CASM3C Assay for Vascular cell adhesion molecule 1 (VCAM1) Biomarker Activity (AID 2283055).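 Also: VCAM-1 protein level quantified by ELISA on the cells.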 Particulars: primary human coronary artery smooth muscle cells; actives raise or lower the signal.

Read-out in assay [14]: Collagen III, COL3A1 (gene 1281)
The assay can be described thus: BSK_hDFCGF_CollagenIII: BioMAP Diversity Plus: hDFCGF Assay for Collagen III Biomarker Activity (AID 2283056). The settings on record: primary human foreskin fibroblasts; actives raise or lower the signal. The gist of the method: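 Human foreskin primary fibroblasts were exposed to test chemicals for 24 h, after which collagen III was quantified by ELISA. Activity was fitted bidirectionally against DMSO as negative control and baseline.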

Read-out in assay [15]: Epidermal growth factor receptor (EGFR), EGFR (gene 1956)
The assay can be described thus: BSK_hDFCGF_EGFR: BioMAP Diversity Plus: hDFCGF Assay for Epidermal growth factor receptor (EGFR) Biomarker Activity (AID 2283057). The settings on record: primary human foreskin fibroblasts; actives raise or lower the signal. The gist of the method: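 Measured by ELISA: EGFR levels on primary human foreskin fibroblasts 24 h after chemical treatment, analysed relative to DMSO with bidirectional fitting.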

Read-out in assay [16]: Interleukin-8 (IL8), CXCL8 (gene 3576)
The assay is described as follows: BSK_hDFCGF_IL8: BioMAP Diversity Plus: hDFCGF Assay for Interleukin-8 (IL8) Biomarker Activity (AID 2283058). Particulars: primary human foreskin fibroblasts; actives raise or lower the signal. The gist of the method:
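hDFCGF human dermal fibroblasts; 24 h chemical exposure; IL-8 by ELISA; bidirectional curve fit vs DMSO baseline; gain or loss of signal scored.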

Assay [17] can be described thus: BSK_hDFCGF_Proliferation: Cell Proliferation Assessment in the BioMAP Diversity Plus: hDFCGF Assay (AID 2283059).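 Also: curves fitted for both rise and fall of signal versus DMSO baseline.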 Particulars: primary human foreskin fibroblasts. Summed up: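 This proliferation readout used SRB total-protein staining of human foreskin fibroblasts […], normalized to DMSO with bidirectional curve fitting.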
Assay [18] in a line: BSK_hDFCGF_SRB: Viability Assessment in the BioMAP Diversity Plus: hDFCGF Assay (AID 2283061).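 Also: cells exposed to compound for 24 h before the read.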 The settings on record: primary human foreskin fibroblasts. Summed up:
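Human foreskin primary fibroblasts were treated with compound and assessed 24 h after dosing. Total protein was measured by sulforhodamine B staining (0.1% SRB after 10% TCA fixation, 560 nm read) as a cytotoxicity marker, with bidirectional fitting against DMSO baseline.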

Read-out in assay [19]: Human Leukocyte Antigen - DR isotype (HLADR), HLA-DRA (gene 3122)
The assay is described as follows: BSK_CASM3C_HLADR: BioMAP Diversity Plus: CASM3C Assay for Human Leukocyte Antigen - DR isotype (HLADR) Biomarker Activity (AID 2283043).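 Also: cell-surface HLA-DR protein level quantified by ELISA.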 Particulars: primary human coronary artery smooth muscle cells; actives raise or lower the signal.

For `CC(=O)C1(C)CC2=C(CCCC2(C)C)CC1C` (stereo not drawn), the result in assay [1], in assay [3] and in [9] was inactive. Also, the AC50 in [2] is 10.3 µM (active); in assay [4] it was 20 µM (active); in assay [5], 13.2 µM (active); in assay [6] it was 27.6 µM (active); in assay [7], 11.9 µM (active); in [8], 12.4 µM (active). The concentration at half-maximal activity (AC50) in assay [10] was 11.6 µM (active); in assay [11], 13.8 µM (active); in [12], 12.3 µM (active); in [13] it was 11.4 µM (active); in assay [14], 10.5 µM (active); in assay [15], 6.8 µM (active). Besides, the half-maximal activity concentration (AC50) in assay [16] was 31.7 µM (active); in [17], 10.6 µM (active); in assay [18] it was 11.2 µM (active).
`CC(C)(N=C=O)c1cccc(C(C)(C)N=C=O)c1`: the outcome in assay [1], in assay [19], in assay [2], in assay [3], in [4] and in [5] was inactive. Further, the outcome in assay [6], in assay [7], in assay [8], in assay [9], in assay [10] and in [11] was inactive. For the same compound, the result in assay [12], in [13], in assay [14], in assay [15], in assay [16] and in [18] was inactive. For the same compound, the AC50 in [17] was 29.9 µM (active).
With `c1ccc2cc(Nc3ccc(Nc4ccc5ccccc5c4)cc3)ccc2c1`, the result in assay [1], in [19], in [2], in [3], in [4] and in [5] was inactive. The outcome in assay [6], in [7], in [8], in [9], in assay [10] and in [11] was inactive. Moreover, the result in [12], in assay [13], in assay [14], in assay [15], in [16] and in assay [17] was inactive. In assay [18], the result was inactive.
As for `Oc1c(Cl)cc(Cl)c(Cl)c1Cc1c(O)c(Cl)cc(Cl)c1Cl`, the outcome in [1], in assay [3], in assay [9] and in [15] was inactive. Besides, the half-maximal activity concentration (AC50) in assay [19] is 2.28 µM (active); in assay [2], 8.79 µM (active); in [4] it was 30.7 µM (active); in assay [5], 5.37 µM (active); in assay [6], 19.8 µM (active); in assay [7], 3.97 µM (active). Also, the AC50 is 7.17 µM (active) in assay [8]; 1.73 µM (active) in [10]; 2.82 µM (active) in [11]; 1.97 µM (active) in assay [12]; 9.96 µM (active) in [13]; 4.93 µM (active) in assay [14]. The AC50 was 3.96 µM (active) in assay [16], 0.113 µM (active) in assay [17] and 5.15 µM (active) in [18].
On to `CC1(C)C2=CCCC(C)(C)[C@]23CC[C@H]1C3`, for which the result in [1], in assay [6], in [9], in assay [15] and in assay [16] was inactive. For the same compound, the AC50 in assay [19] is 20 µM (active); in assay [2] it was 32.7 µM (active); in assay [3] it was 34.6 µM (active); in [4], 31.3 µM (active); in assay [5], 30.7 µM (active); in [7] it was 20 µM (active). For the same compound, the AC50 is 31.1 µM (active) in assay [8]; 30.9 µM (active) in assay [10]; 34.9 µM (active) in [11]; 20 µM (active) in assay [12]; 30.8 µM (active) in assay [13]; 20 µM (active) in assay [14]. For the same compound, the AC50 in assay [17] is 8.84 µM (active); in assay [18], 31.9 µM (active).
For `C[C@@H]1CCN(C(=O)[C@H](CCCN=C(N)N)NS(=O)(=O)c2cccc3c2NC[C@H](C)C3)[C@@H](C(=O)O)C1`, the outcome in [1], in assay [19], in assay [2], in assay [3], in [4] and in assay [5] was inactive. The outcome in assay [6], in assay [7], in assay [8], in [9], in [10] and in assay [11] was inactive. In addition, the outcome in assay [12], in assay [13], in assay [14], in assay [15], in assay [16] and in [17] was inactive. Further, the result in [18] was inactive.
